Source: PubChem BioAssay (several laboratories)
Most compounds without a hit are left out; they make up all but 3.4% or so of the library.
ssDAF12 agonist – activators of S. stercoralis DAF-12 nuclear receptor. HEK293 ssDAF-12/GRIP1 lit1-tk-luc reporter, luminescence; % of 3 µM dafachronic acid response. activation, % at 6.8 µM. hit rate 1% among 370,000;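 active = activation above the mean over all tested compounds plus 3 SD, cut at about 0.9% in these data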;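 note: 0% = DMSO-only wells and 100% = 3 µM delta7-dafachronic acid wells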
hcDAF-12 act – activators of H. contortus DAF-12 nuclear receptor | hit rate 1.4% among 370,000 | HEK293 hcDAF-12 lit1-tk-luc reporter, luminescence; 0% DMSO, 100% Δ7-dafachronic acid | AID 652067 | activation, % at 6.8 µM;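 active = activation above the mean of all tested compounds plus 3 SD, cut at about 5.5% in these data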;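 note: 100% = response to 3 µM Δ7-dafachronic acid high control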
NF-kB expr up – raises NF-kB expression in human neuronal cells | AID 1239 | hit rate 1.6% among 190,000 | NF-kB reporter expression; active compounds read high | fold change at 12.5 µM; in the data active = fold change above about 3.3
hgDAF12 agonist – activates the H. glycines DAF-12 receptor ligand-binding domain | HEK293 GAL4-hgDAF12 UAS-luciferase reporter, agonist luminescence; normalized to butyrate control | activation, % at 6.8 µM | hit rate 1.8% among 370,000 | AID 687014;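 active = activation above a cutoff set at the mean of all screened compounds plus 3 SD, cut at about 10% in these data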;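 note: 0% = DMSO wells and 100% = sodium butyrate wells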
APP 5'UTR act – APP 5'UTR luciferase reporter activation; SH-SY5Y APP 5'UTR luciferase reporter, luminescence; zero percent = DMSO vehicle wells; activation, % at 2 µM; hit rate 1% among 190,000;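 active = activation above a set limit, based on mean plus 3 SD of controls, cut at about 140% in these data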
* = called active by the depositor; x = not tested or not shown.

SMILES | ssDAF12 agonist | hcDAF-12 act | NF-kB expr up | hgDAF12 agonist | APP 5'UTR act
CCOc1ccc(NC(=O)c2ccccn2)cc1 | -2 | 0 | 1.4 | -6 | 116
C=CCC1(CC=C)CCCN1C(=O)C1CCC(=O)N(CCc2ccc(OC)cc2)C1 (centres undefined) | -1 | 4 | x | 13* | x
CS(=O)(=O)N(CC(=O)N1CCOCC1)c1ccc(Cl)cc1 | 0 | 6.0* | x | 0 | x
O=C(c1ccc(F)cc1)c1cc2ccccc2o1 | -1 | 0 | 3.6* | 9 | 59
COC(=O)[C@]12C[C@H](CC(=O)NCc3ccc(OC)c(OC)c3)C(=O)N(Cc3ccco3)C1=C[C@H](C1CCCC1)O[C@@H]2C | -1 | 0 | x | -4 | x
Cc1cccc(-c2nnc(SCC(=O)Nc3ccc(-c4nc5ccc(C)cc5s4)cc3)n2Cc2ccco2)c1 | 0 | 2 | x | 7 | x
O=C(Cc1ccccc1[N+](=O)[O-])NCc1ccc(Cl)cc1Cl | 1 | 4 | 4.4* | 12* | 98
Cc1ccc(Nc2cc(C)nc(N3CCOCC3)n2)cc1 | 0 | 5.7* | 1.4 | 4 | 6
CC(=O)Nc1ccc(C2=NNC(=NCC3CCCO3)SC2)cc1 (centres undefined) | -1 | 3 | 0.92 | -1 | 17
O=c1oc2ccc(Cl)cc2nc1/C=C(\O)c1cccs1 | 0 | 5.6* | x | 3 | x
CCOc1ccc(NC(=O)Nc2cccc(C)n2)cc1 | -1 | 1 | x | 4 | x
CC[C@@H](OP(=O)(O)[C@@H](C)N)C(=O)O | -1 | -2 | x | 1 | x
COc1ccc2ccc(=O)oc2c1 | -1 | -2 | 0.95 | -4 | -4
CCN(C(=O)COC(=O)c1cccn1C)C1CCS(=O)(=O)C1 (centres undefined) | -1 | 0 | 1.5 | 1 | -1
CCCn1c(C)cc(C(=O)COC(=O)c2cc(=O)[nH]c3ccccc23)c1C | 1 | 6.5* | x | 11* | x
CN(C)CC(=O)N[C@H]1C[C@@H]2O[C@@H](CO)CC[C@@H]2O[C@@H]1CCc1ccc(-c2ccc(F)cc2)cc1 | -2 | -3 | x | -1 | x
CCCCn1cnc2c(oc3ccccc32)c1=O | 0 | 0 | x | 12* | x
Cc1sc2ccccc2c1CNC[C@H]1O[C@@H](n2cnc(C(N)=O)n2)[C@H](O)[C@@H]1O | 1.0* | -1 | x | -3 | x
O=C(NC(=O)c1ccccc1O)c1ccc2c(c1)CCO2 | 1.0* | 4 | x | 12* | x
O=C(NCC(=O)N1CCN(C(=O)c2ccco2)CC1)c1ccccc1 | 1.0* | -1 | x | 0 | x
C/C(Cc1ccccc1)=N/NC(=O)CNC(=O)C(c1ccccc1)c1ccccc1 | 0 | 6.0* | x | 0 | x
Cc1nn(Cc2c(F)c(F)c(F)c(F)c2F)c(C)c1NC(=O)c1ccc(COc2cc(Cl)ccc2Cl)cc1 | 3.4* | 0 | 1.9 | 10 | 24
Cc1ccc(-c2csc(NC(=O)CSc3nc4ccccc4c(=O)n3CCCN(C)C)n2)cc1 | -1 | 1 | 0.99 | 13* | 5
CN(C)c1ccc(/C=N/n2ncc3ccccc32)cc1 | x | x | 3.1 | x | 355*
CC(C)Oc1cccc(C(=O)Nc2nnc([C@@H]3C[C@H](O)[C@@H](CO)O3)s2)c1 | 1.0* | 1 | x | 0 | x
SMILES | ssDAF12 agonist | hcDAF-12 act | NF-kB expr up | hgDAF12 agonist | APP 5'UTR act
Cn1c(=O)c2c(ncn2CC(=O)OCC(=O)Nc2cc(Cl)ccc2C#N)n(C)c1=O | 1 | 6.0* | x | 0 | x
COC(/C=C/Nc1ccc(C)cc1)=C(C#N)C#N | 0 | 5.6* | 1.2 | 0 | -7
O=C(Nc1ccc(Cl)cc1)c1csc([C@@H]2C[C@H](O)[C@@H](CO)O2)n1 | -1 | 0 | x | 0 | x
COc1ccccc1C(=O)NCC(=O)Nc1ccc2c(c1)OCO2 | -1 | -2 | x | -1 | x
c1ccc(-c2nc(-c3cccnc3)n[nH]2)cc1 | -1 | 1 | 1.4 | 7 | 17
Cc1nc(CNS(=O)(=O)c2ccc3c(c2)CCCC3)cs1 | -2 | 5.9* | 0.84 | -3 | 10
CCc1nc2ccc(C(=O)O)cc2nc1CC | -1 | 0 | 6.1* | 0 | 53
O=c1c2cccc3c2c(nn1CN1CCOCC1)-c1ccccc1-3 | x | x | 1.2 | x | -11
Cc1noc(/C=C/Nc2ccc(F)cc2F)c1[N+](=O)[O-] | 1 | 2 | 6.9* | 12* | 173*
COC(=O)c1ccccc1NC(=S)NC(=O)c1ccccc1 | -1 | -2 | 0.91 | 3 | 11
Cc1cccc(NC(=O)Nc2ccncc2)c1 | 1.1* | -1 | 1.4 | 4 | 4
COc1ccc(CNCC#Cc2ccc(C(F)(F)F)cc2)c(OC)c1 | -1 | 1 | x | 2 | x
C#CCN1CC(N(C)CCOC(=O)c2ccc(C(C)(C)C)cc2)CS1(=O)=O (centres undefined) | -1 | 3 | x | -3 | x
O=C(NCCN1CCC(Cc2ccccc2)CC1)C1CCCN(S(=O)(=O)c2cccs2)C1 (centres undefined) | -2 | -4 | x | -2 | x
O=C(NCCc1ccccc1)OCc1cn(-c2ccc(F)cc2)nn1 | 0 | -2 | x | -1 | x
O=C(OCC#CCSc1nnc(-c2cccc3ccccc23)o1)c1ccc(F)c(F)c1 | -2 | 2 | x | 1 | x
O=S1(=O)c2ccc(Br)cc2OC[C@H](Cc2ccccc2)N1Cc1cn(Cc2ccc(F)cc2)nn1 | -1 | 3 | x | 5 | x
Cc1ccc(C(=O)Nc2nc(C)c(C)s2)o1 | -1 | 4 | 4* | 13* | 132
Cc1cc(N/N=C/c2cccc(Br)c2)nc2ccccc12 | -1 | 3 | 4.2* | 6 | 50
CC(C)(C)C(=O)NC1CCCCN(Cc2cccc(C(F)(F)F)c2)C1=O (centres undefined) | -2 | -4 | x | -3 | x
CC(C)CN1C[C@@H]2CSCCS(=O)(=O)N2C1=O | 0 | 0 | x | -1 | x
O=C(CSc1nc2[nH]ncc2c(=O)[nH]1)Nc1nccs1 | 7.5* | 2 | 1 | -1 | -8
Cc1cnc(NC(=O)Nc2ccc(Cl)cc2)s1 | 0 | 5.8* | 26* | 8 | -28
Nc1c(C(=O)O)sc2nc3c(cc12)CCCC3 | 1 | 2 | x | 1 | x
CCOC(=O)c1c(C)[nH]c(C(=O)Nc2ccc3c(c2)OCO3)c1C | x | x | 7.8* | x | 164*
SMILES | ssDAF12 agonist | hcDAF-12 act | NF-kB expr up | hgDAF12 agonist | APP 5'UTR act
COC(=O)[C@H](C(C)C)N1CCc2nnn(CC3CCCCC3)c2-c2cc(F)ccc2S1(=O)=O | -1 | -2 | x | 1 | x
COc1ccccc1CCn1cnc(-c2ccccc2)c1CC(C)C | -2 | -2 | x | -4 | x
COc1cccc([C@@H]2NC(=O)C/C=C/[C@H](C)[C@H](c3cccc(OC)c3)NC(=O)C/C=C/[C@@H]2C)c1 | 0 | 0 | x | -2 | x
Cc1scc(C(=O)N/N=C/c2ccco2)c1C | 0 | 0 | 2.2 | 10 | 72
Nc1[nH]c(C(=O)c2ccc(Br)cc2)c(-c2ccc(Cl)cc2Cl)c1C(=O)NCCc1c[nH]c2ccccc12 | 1.1* | 1 | x | 1 | x
COc1ccc(C2=Nc3ccccc3C2(O)CCN2C(=O)c3ccccc3C2=O)cc1 (centres undefined) | -1 | 0 | x | 10* | x
O=C(CC1CCCC1)N[C@@H](Cc1cccnc1)C(=O)N1CCC[C@H]1C(=O)NCCc1ccccc1Cl | -1 | 3 | x | 2 | x
